Results published in PubChem BioAssay (NCI).
The panel holds about 83,000 compounds, 20% with a hit somewhere; the sample as a whole holds those more often.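 A percent growth of 40 corresponds to 60% growth inhibition; 0 means no net growth; -100 means all cells died. Active threshold: below 10.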 Values without a mark were called inactive. The source made the active and inactive calls.

Assays:
Test in all cases: NCI-60 one-dose screen, 48 h (100 = growth as untreated, 0 = no growth, -100 = all killed)
Settings in all cases: 10 µM unless noted
SR leukemia = tested on: SR leukemia
RPMI-8226 leukemia = tested on: RPMI-8226 leukemia
OVCAR-8 ovarian = tested on: OVCAR-8 ovarian
OVCAR-5 ovarian = tested on: OVCAR-5 ovarian
OVCAR-4 ovarian = tested on: OVCAR-4 ovarian
SK-OV-3 ovarian = tested on: SK-OV-3 ovarian
IGROV1 ovarian = tested on: IGROV1 ovarian
OVCAR-3 ovarian = tested on: OVCAR-3 ovarian
HS 578T breast = tested on: HS 578T breast
NCI/ADR-RES ovarian = tested on: NCI/ADR-RES ovarian
T-47D breast = tested on: T-47D breast
BT-549 breast = tested on: BT-549 breast
MDA-MB-435 melanoma = tested on: MDA-MB-435 melanoma
SW-620 colon = tested on: SW-620 colon
MCF7 breast = tested on: MCF7 breast
HCT-116 colon = tested on: HCT-116 colon
HCC-2998 colon = tested on: HCC-2998 colon
KM12 colon = tested on: KM12 colon

Row | SMILES | growth (SR leukemia) | growth (RPMI-8226 leukemia) | growth (OVCAR-8 ovarian) | growth (OVCAR-5 ovarian) | growth (OVCAR-4 ovarian) | growth (SK-OV-3 ovarian) | growth (IGROV1 ovarian) | growth (OVCAR-3 ovarian) | growth (HS 578T breast) | growth (NCI/ADR-RES ovarian) | growth (T-47D breast) | growth (BT-549 breast) | growth (MDA-MB-435 melanoma) | growth (SW-620 colon) | growth (MCF7 breast) | growth (HCT-116 colon) | growth (HCC-2998 colon) | growth (KM12 colon)
1 | COc1ccc2c(c1)C(=O)/C(=C/c1cccc(OCC(=O)Nc3nc4c(s3)CCCC4)c1)O2 | -17.2% (active) | -6.7% (active) | 10.4% | -13.6% (active) | 8.81% (active) | 119% | -47.4% (active) | -68.6% (active) | -16.2% (active) | 10.4% | 47.1% | -65.4% (active) | 27.3% | -61.6% (active) | 21.9% | -25.7% (active) | -66.7% (active) | -68.3% (active)
2 | O=C1Nc2ccccc2C12CC(c1ccccc1)=NN2 (centres undefined) | -7.86% (active) | 47.3% | 70.5% | 83.8% | 77.2% | 59.4% | 43% | 39.6% | 87.9% | 41.5% | 60% | 64.4% | -24.9% (active) | 27.7% | 19.1% | 29.4% | 75.6% | 43.3%
3 | O=C(O)c1cccnc1Br | 89.4% | 112% | 106% | 101% | 102% | 94.4% | 98.1% | 104% | 110% | 99.3% | 85.4% | 110% | 102% | 110% | 96.8% | 98.1% | 98.5% | 113%
4 | c1ccc(CSc2ncnc3nc[nH]c23)nc1 | 103% | 124% | 120% | 96.6% | 105% | 116% | 105% | 104% | 121% | 103% | 107% | 122% | 92.3% | 113% | 99.7% | 93.1% | 125% | 106%
5 | O=C(/C=C\c1cccc([N+](=O)[O-])c1)c1ccccc1 | 12.7% | 0.104% (active) | 74.1% | 111% | 54.4% | 115% | -53% (active) | -83% (active) | 86.5% | 83.6% | -5.11% (active) | 90.1% | 65.7% | -30.1% (active) | -9.56% (active) | -68.3% (active) | 10.9% | -49.7% (active)
6 | CSc1nc2sc3c(c2c(=O)n1-c1ccc(C(C)C)cc1)CCC(=O)C3 | -11.7% (active) | -29.9% (active) | 4.63% (active) | 6.13% (active) | 14.5% | 35.6% | -6.1% (active) | -27.4% (active) | 2.67% (active) | -11.1% (active) | -48.3% (active) | 3.97% (active) | -6.88% (active) | -30.3% (active) | 16% | 2.14% (active) | 16.5% | -42% (active)
7 | C=CC[N+]1(CCO)CCN=C1CCCCCCCCCCCCC (centres undefined) | -39.7% (active) | -39.5% (active) | -74.3% (active) | -94.9% (active) | -25.9% (active) | -48.6% (active) | -82% (active) | -84.4% (active) | -36.5% (active) | -62% (active) | -39.2% (active) | -10.2% (active) | -78.1% (active) | -72.3% (active) | -72.3% (active) | -95.1% (active) | -91.1% (active) | -83.2% (active)
8 | COc1ccc(CN(c2ccc(C)cc2)C2OC(=O)c3ccccc32)cc1OC (centres undefined) | 83.8% | 93.9% | 108% | 89.7% | 103% | 118% | 116% | 113% | 102% | 96.3% | 95.2% | 106% | 100% | 99.2% | 92.5% | 105% | 102% | 102%
